Results taken from PubChem BioAssay (NCI).
Compounds without any hit were thinned out: in the full panel of roughly 79,000, 15% have a hit. Active and inactive are the calls of the source. Cut-off read from the data, not from the text of the source: active = growth inhibition above about 70%; inactive = the rest.

Columns and labels:
[1] = NCI Yeast Anticancer Drug Screen. Data for the rad50 strain (AID 155);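 note: 0% = growth of vehicle-only cultures of the same strain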; settings: S. cerevisiae rad50 strain growth inhibition; at 50.0 µM; stronger effect = higher value
How it was run: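 Inhibition values express reduced yeast growth in compound-treated cultures relative to vehicle-treated controls.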

[2] = NCI Yeast Anticancer Drug Screen. Data for the mec2-1 strain (AID 157); settings: S. cerevisiae mec2-1 strain, at 50.0 µM, stronger effect = higher value
How it was run: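 Each compound was tested on mec2-1 yeast, a strain altered in DNA damage repair or cell cycle control. Growth inhibition is reported relative to vehicle.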

[3] = NCI Yeast Anticancer Drug Screen. Data for the sgs1 mgt1 strain (AID 161);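 note: 0% = growth of cultures given vehicle only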; settings: S. cerevisiae sgs1 mgt1 strain, at 50.0 µM, stronger effect = higher value
How it was run: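 Test agents were incubated with a DNA-repair-mutant yeast strain. Growth was then read and compared against vehicle-treated controls.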

[4] = NCI Yeast Anticancer Drug Screen. Data for the cln2 rad14 strain (AID 165);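 note: 0% = growth equal to vehicle treated cultures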; settings: S. cerevisiae cln2 rad14 strain, at 50.0 µM, stronger effect = higher value
How it was run: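 Test compounds were added to cln2 rad14 yeast cultures; inhibition of growth was then determined by comparison with vehicle treatment.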

[5] = NCI Yeast Anticancer Drug Screen. Data for the bub3 strain (AID 167); settings: S. cerevisiae bub3 mutant strain, at 50.0 µM, stronger effect = higher value
How it was run: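 Steps: expose the mutant yeast strain to compound; grow alongside vehicle-treated cultures; measure growth; express inhibition against the vehicle cultures.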

[6] = NCI Yeast Anticancer Drug Screen. Data for the mlh1 rad18 strain (AID 175); settings: S. cerevisiae mlh1 rad18 strain growth inhibition; at 50.0 µM; stronger effect = higher value
How it was run: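 Inhibition values reflect reduced growth of mutant yeast versus vehicle-treated controls following compound exposure; the mutations affect DNA damage repair.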

SMILES | growth inhibition [1] | growth inhibition [2] | growth inhibition [3] | growth inhibition [4] | growth inhibition [5] | growth inhibition [6]
N#Cc1c(-c2ccc(Cl)cc2)c(C#N)c(=O)n(NS(=O)(=O)c2ccccc2)c1O | 17.5% (inactive) | 46.9% (inactive) | 41.7% (inactive) | 48% (inactive) | 47% (inactive) | 50.2% (inactive)
CCOC(=O)C(NC(=O)OC(C)(C)C)C(=O)OCC | -43.2% (inactive) | -90.8% (inactive) | -33.1% (inactive) | -28.9% (inactive) | 2.6% (inactive) | -27.4% (inactive)
Cc1cnc(NCCCCNc2ncc(C)c(-c3ccccc3O)n2)nc1-c1ccccc1O | -5.25% (inactive) | 1.55% (inactive) | -0.55% (inactive) | -27.1% (inactive) | -3.65% (inactive) | 4.8% (inactive)
CCc1c[nH]c(C=O)c1CC | 6.35% (inactive) | -14.1% (inactive) | -12.5% (inactive) | 11.4% (inactive) | -10.8% (inactive) | 18.6% (inactive)
COC(=O)n1oc2c(Br)cc(Br)cc2c1=O | -4.15% (inactive) | -10.4% (inactive) | 1.45% (inactive) | -6.85% (inactive) | -0.2% (inactive) | 0.8% (inactive)
OC(c1ccoc1)c1cc2ccccc2s1 (centres undefined) | 65% (inactive) | 23.2% (inactive) | 52.5% (inactive) | 22.2% (inactive) | 21.6% (inactive) | 36.7% (inactive)
O=C(Nc1cccc(Cl)c1)Sc1c(Cl)c(Cl)c(Cl)c(Cl)c1Cl | 24.4% (inactive) | 17.3% (inactive) | 26.4% (inactive) | 29.2% (inactive) | 7.3% (inactive) | 34.8% (inactive)
O=[N+]([O-])c1ccc(NN=C2CCCCCC2)c([N+](=O)[O-])c1 | 5.95% (inactive) | 8.35% (inactive) | 8.3% (inactive) | -99% (inactive) | 7.45% (inactive) | -0.45% (inactive)
COCCCNC(=O)C1C(=O)C(=O)N(CCCOC)C1=O (centres undefined) | -2.35% (inactive) | -3.45% (inactive) | -15.8% (inactive) | 13.2% (inactive) | -5% (inactive) | -10.6% (inactive)
Cc1ccccc1-n1c(C)nc(-c2ccccc2)cc1=O | -23.4% (inactive) | -47.2% (inactive) | -4.9% (inactive) | 15.5% (inactive) | -9.4% (inactive) | 2.8% (inactive)
N#Cc1[nH]c(=O)n(-c2ccc(Cl)cc2)c1N | -30.1% (inactive) | -58.6% (inactive) | -19% (inactive) | -11.3% (inactive) | -12.4% (inactive) | -33% (inactive)
CN1NC(c2ccccc2)=NN=C1c1ccccc1 | -8.5% (inactive) | 21.9% (inactive) | 11.3% (inactive) | 0.75% (inactive) | 15.8% (inactive) | 3.65% (inactive)
COC(=O)c1ccc2c(ccc[n+]2C)c1 | -0.6% (inactive) | 21.3% (inactive) | -7.05% (inactive) | 4.8% (inactive) | -3.45% (inactive) | 2.3% (inactive)
Nc1cccc2c1-c1ccc([N+](=O)[O-])cc1C2=O | 7.6% (inactive) | 18.4% (inactive) | -6.25% (inactive) | 5.5% (inactive) | 5.55% (inactive) | 4.25% (inactive)
COC(=O)C(N)C(C)C (centres undefined) | 13.8% (inactive) | 9.15% (inactive) | -10.3% (inactive) | -6.9% (inactive) | 4.55% (inactive) | 0.35% (inactive)
CCCCCCN(CCCCCC)C1=CC(=O)C(=O)c2ccccc21 | 52.9% (inactive) | 31.8% (inactive) | 48.4% (inactive) | 60% (inactive) | 35.1% (inactive) | 54.2% (inactive)
CCN(c1ccccc1)S(=O)(=O)c1ccc(Oc2ccccc2)c(N)c1 | 27.2% (inactive) | -18.9% (inactive) | 16.9% (inactive) | 12.5% (inactive) | 36.5% (inactive) | -10.8% (inactive)
C=C(CCCC(C)OC(=O)NC(C)c1cccc2ccccc12)[Si](C)(C)C (centres undefined) | -41.7% (inactive) | -20.1% (inactive) | -19.6% (inactive) | -6.6% (inactive) | 8.3% (inactive) | -26.4% (inactive)
CCN(CC)CCOc1cc(C(C)C)ccc1C | 76% (active) | 63.5% (inactive) | 63.5% (inactive) | 76.2% (active) | 40.5% (inactive) | 78.2% (active)
COc1cc2c(cc1OC)C1=NN(c3ccccc3)C(=O)C1CC2 (centres undefined) | 22.8% (inactive) | 12.6% (inactive) | 12.3% (inactive) | -7.2% (inactive) | 5.55% (inactive) | 18.8% (inactive)

SMILES | growth inhibition [1] | growth inhibition [2] | growth inhibition [3] | growth inhibition [4] | growth inhibition [5] | growth inhibition [6]
Oc1c(Cl)cccc1CN1CCOCC1 | 26.1% (inactive) | 6.15% (inactive) | 30.5% (inactive) | 25.1% (inactive) | -9.35% (inactive) | 33% (inactive)
C=CC1CCC[N+]1(CC(=O)OCC)Cc1ccccc1 (centres undefined) | -15.2% (inactive) | -13.9% (inactive) | -25.2% (inactive) | 3.7% (inactive) | -2.15% (inactive) | -10.8% (inactive)
CN(C(=O)c1ccncc1)c1ccccc1 | -11.4% (inactive) | -33.1% (inactive) | -14.1% (inactive) | 3.85% (inactive) | -31.1% (inactive) | 8.5% (inactive)
O=C1CC(=C=Nc2ccccc2)C(=O)N1c1ccccc1 | 3.6% (inactive) | 3.85% (inactive) | 1.7% (inactive) | -33.5% (inactive) | -2.2% (inactive) | 19.8% (inactive)
O=C(O)c1ccncc1S(=O)(=O)O | -20.6% (inactive) | -36.2% (inactive) | -24.3% (inactive) | -8.4% (inactive) | -23.5% (inactive) | -9.9% (inactive)
Clc1cccc(NNc2cccc(Cl)c2)c1 | -11.5% (inactive) | -16.8% (inactive) | -13.8% (inactive) | -66.2% (inactive) | 7.25% (inactive) | -25.9% (inactive)
CCCCCCCCc1cc(CN(C)C)c(O)c(C(C)(C)CC(C)(C)C)c1 | -13.7% (inactive) | 2.35% (inactive) | 27.3% (inactive) | 16.7% (inactive) | 16% (inactive) | 8.3% (inactive)
Cc1ccc(C(=O)c2ccccc2Cc2cccc3ccccc23)c(C)c1 | 4.35% (inactive) | 6.6% (inactive) | 1.2% (inactive) | -13.7% (inactive) | 12.6% (inactive) | -14.5% (inactive)
C/C(=N/NC(N)=O)c1ccccc1Cl | -3.75% (inactive) | 3.5% (inactive) | -14.9% (inactive) | -20.4% (inactive) | -6.7% (inactive) | 12.8% (inactive)
COC(=O)c1cc(OC)c(O)c(OC)c1 | -1.3% (inactive) | -0.4% (inactive) | 16.6% (inactive) | -12.3% (inactive) | 4.05% (inactive) | -19.9% (inactive)
COC(=O)C1Cc2cc3c(cc2C1=O)CCC3 (centres undefined) | -19.2% (inactive) | -12.8% (inactive) | -2.8% (inactive) | 6.75% (inactive) | 20.4% (inactive) | -5.45% (inactive)
c1ccc2c(c1)c1c(n2CCOCCN2CCCC2)CCCC1 | 21.6% (inactive) | 2.6% (inactive) | 2.45% (inactive) | 27% (inactive) | 0% (inactive) | -55.8% (inactive)
CCCCCCCC(=O)C(C)C | 7.55% (inactive) | 5.85% (inactive) | 11.8% (inactive) | 4.4% (inactive) | 9.6% (inactive) | 4.35% (inactive)
Clc1ccc(/C=N/N2CCN(/N=C/c3ccc(Cl)cc3)CC2)cc1 | -3.1% (inactive) | -10.3% (inactive) | -0.2% (inactive) | -5.35% (inactive) | 13.2% (inactive) | -15% (inactive)
N[C@@H]1c2c(csc2Br)C(=O)[C@@H]1O | -5.25% (inactive) | -6.55% (inactive) | 13.3% (inactive) | -6.8% (inactive) | 0.8% (inactive) | -14.6% (inactive)
COc1ccc(Cl)cc1NC(=O)c1ccc(C(=O)Nc2cc(Cl)ccc2OC)cc1 | -5.85% (inactive) | 7.3% (inactive) | -10.2% (inactive) | -22.9% (inactive) | 0.7% (inactive) | 9.5% (inactive)
Cc1cc(C)c2c(=O)cc(-c3cccc(F)c3)[nH]c2n1 | 1.35% (inactive) | -0.65% (inactive) | -28.2% (inactive) | 3.8% (inactive) | -1.3% (inactive) | -26.1% (inactive)
COC(=O)c1ccc(C(=O)c2ccccc2)cc1 | -1.15% (inactive) | 9.15% (inactive) | 27.9% (inactive) | 5.55% (inactive) | 14.2% (inactive) | 7.7% (inactive)
CC(C)(C)OC(=O)CC(O)c1ccccc1 (centres undefined) | 3.8% (inactive) | -2.9% (inactive) | 3.65% (inactive) | -2.45% (inactive) | -3.7% (inactive) | 20.8% (inactive)
